hcDAF12 agonist – activators of H. contortus DAF-12 nuclear receptor; activation, % at 6.8 µM; 1.4% of 370,000 active; HEK293 hcDAF-12 lit1-tk-luc reporter, luminescence; 0% DMSO, 100% Δ7-dafachronic acid;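 active means activation above the mean of all tested compounds plus 3 SD, cut at about 5.5% in these data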;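 further: 100% = response to 3 µM Δ7-dafachronic acid high control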
DAX1 inh-1 – inhibitors of DAX1 repression of SF-1 activated StAR promoter; HEK293T StAR-luciferase reporter, SF-1/DAX-1 repression relief; inhibition, % at 6.8 µM; 1.1% of 370,000 active;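 active means inhibition above the mean over all tested compounds plus 3 SD, cut at about 3.6% in these data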;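 further: 0% = DAX-1 cells with DMSO and 100% = cells lacking DAX-1 with DMSO; higher inhibition means more luminescence from relief of DAX-1 repression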
DAX1 inh-2 – inhibits human nuclear receptor DAX1; P51843; 0.99% of 340,000 active; HEK293 Gal4-DAX1 luciferase reporter, luminescence; inhibition, % at 6.75 µM;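 active means inhibition above the mean over all tested compounds plus 3 SD, cut at about 4.2% in these data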;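 further: 0% = DAX1-transfected cells with DMSO and 100% = empty-vector control cells with DMSO; inhibition shows as a rise in luminescence from relieved DAX1 repression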
ssDAF12 agonist – S. stercoralis DAF-12 activation, primary screen; 1% of 370,000 active; activation, % at 6.8 µM; HEK293 ssDAF-12/GRIP1 lit1-tk-luc reporter, luminescence; % of 3 µM dafachronic acid response;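 active means activation above the mean over all tested compounds plus 3 SD, cut at about 0.9% in these data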;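 further: 0% = DMSO-only wells and 100% = 3 µM delta7-dafachronic acid wells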
hgDAF-12 ag – agonists of H. glycines DAF-12 nuclear receptor; HEK293 GAL4-hgDAF12 UAS-luciferase reporter, agonist luminescence; normalized to butyrate control; activation, % at 6.8 µM; 1.8% of 370,000 active; AID 687014;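 active means activation above a cutoff set at the mean of all screened compounds plus 3 SD, cut at about 10% in these data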;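 further: 0% = DMSO wells and 100% = sodium butyrate wells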
hgDAF12 ag – hgDAF-12 agonism, confirmation assay | shares compounds with hgDAF-12 ag | activation, % at 6.8 µM | 80% of 3,300 active | HEK293 GAL4-hgDAF12 luciferase reporter, agonist mode; percent of butyrate response;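 active means mean activation over triplicate wells above the hit cutoff derived from the earlier primary screen, cut at about 11% in these data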;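 further: 0% = DMSO low control and 100% = 2 mM sodium butyrate high control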
LXR ag 2 – counter-screen for DAF-12 agonists: agonists of human LXR-beta | 3,300 tested, under 10 active | HEK293 Gal4-LXR luciferase reporter, 24 h | AID 743051 | activation, % at 6.8 µM | shares compounds with hgDAF-12 ag;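 active means mean activation of the triplicate above a set limit carried over from the primary screen, none filed active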
Target sequence (P55055 whole entry, looked up, the tested form may be a part): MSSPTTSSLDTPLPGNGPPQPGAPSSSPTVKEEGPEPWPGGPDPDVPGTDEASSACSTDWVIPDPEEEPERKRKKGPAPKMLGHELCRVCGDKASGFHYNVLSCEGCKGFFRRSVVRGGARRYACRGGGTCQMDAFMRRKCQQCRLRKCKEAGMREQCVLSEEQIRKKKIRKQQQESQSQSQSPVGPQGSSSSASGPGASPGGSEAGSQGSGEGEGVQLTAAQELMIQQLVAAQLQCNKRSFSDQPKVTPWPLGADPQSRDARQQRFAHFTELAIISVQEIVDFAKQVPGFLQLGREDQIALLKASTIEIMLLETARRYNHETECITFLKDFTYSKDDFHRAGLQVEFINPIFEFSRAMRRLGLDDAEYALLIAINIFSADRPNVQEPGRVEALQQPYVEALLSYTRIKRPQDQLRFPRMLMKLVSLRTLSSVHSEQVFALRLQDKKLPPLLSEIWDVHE
An asterisk follows results filed as active; · = not tested or not shown. Shown are actives, neighbours in structure and some others; about 4.1% of the full set was active somewhere.

SMILES	hcDAF12 agonist	DAX1 inh-1	DAX1 inh-2	ssDAF12 agonist	hgDAF-12 ag	hgDAF12 ag	LXR ag 2
COc1ccccc1C(=O)OCCc1ccccc1	6.2*	3	4	0.9*	17*	11*	0
CCOC(=O)c1sc(NC(=O)c2ccco2)nc1C	2	1	1	-1	-1	·	·
COC(=O)c1sc(NC(=O)c2ccc(C)o2)nc1C	2	2	-1	0	14*	10*	1
COc1cccc(/C=N/NC(=O)C(=O)N/N=C/c2cccc(OC)c2OC)c1OC	-1	0	-1	-1	0	·	·
Cc1ccc(CNC(=O)O[C@H]2CC[C@@]34CCCN3C(=O)CCC[C@H]4C2)cc1	-2	·	·	-2	2	·	·
COc1cccc(-c2nc(=S)c3c(o2)CCCC3)c1	2	3.7*	5.1*	0	13*	17*	0
Cc1ccccc1C1C(C#N)=C(N)N(N(C)C)C2=C1C(=O)CC(C)(C)C2 (stereo unspecified)	-2	0	0	-1	-2	·	·
C[C@H]1[C@@H](O)CC[C@@]23CCCN2C(=O)CCC[C@@H]13	0	·	·	-1	-1	·	·
Cn1c(-c2ccccc2)cc(=O)cc1-c1ccccc1	1	1	0	-1	1	·	·
COC(=O)[C@]12C[C@H](CC(=O)NCc3ccc(C)o3)C(=O)N(Cc3ccc(Cl)cc3Cl)C1=C[C@H](C(C)(C)C)O[C@@H]2C	-2	-1	·	-1	1	·	·
O=C(NC(=S)Nc1ccc(CN2CCOCC2)cc1)c1cc2ccccc2o1	0	0	0	-2	0	·	·
COc1cc(OC)cc(C(=O)O/N=C(\N)c2ccccn2)c1	2	1	·	0	13*	13*	0
COC(=O)c1ccc2nc(-c3ccco3)c(Cc3ccccc3C(F)(F)F)n2c1	-1	-1	·	-1	-5	·	·
Cc1ccc(CNC(=O)CCn2c(=O)oc3ccccc32)cc1	0	-1	0	0	13*	1	0
CC(C)C(=O)OCC(=O)Nc1ccc(N=Nc2ccccc2)cc1	2	3	3	-1	16*	17*	1
Cc1nc2nc(-c3cccs3)cn2nc1C	3	3	0	0	8	·	·
C=CCN1C(=O)[C@@H](CC(=O)NCCc2ccccc2OC)[C@]2(C(=O)OCC)CCCCC/C=C/12	-1	-1	·	-1	1	·	·
COC(=O)c1cccc(NC(=O)c2onc3c2CCCC3)c1	6.0*	3.8*	1	1	17*	18*	1
COC(=O)c1sc(NC(=O)COc2ccccc2C)nc1C	0	1	0	-2	-1	·	·
c1ccc(-c2noc(C34CC5CC(CC(C5)C3)C4)n2)cc1	0	0	-1	-1	0	·	·
CCC(C)NC(=O)c1ccc2c(Cl)c3c(nc2c1)CCC3 (stereo unspecified)	0	3	5.7*	-1	18*	9	0
Cc1ccc(OCc2nc3ccccc3[nH]2)cc1	6.0*	4.2*	0	0	16*	13*	1
Cc1ccccc1/C=C\c1nc2ccccc2c(=O)[nH]1	2	3	2	1.3*	15*	20*	1
COc1ccc(C(=O)Nc2ccc(C3(C#N)CCCC3)cc2)cc1	-1	0	2	-1	1	·	·
O=C(Nc1nc2ccccc2s1)c1cccc(N2C(=O)CCC2=O)c1	3	3	1	0	7	·	·
SMILES	hcDAF12 agonist	DAX1 inh-1	DAX1 inh-2	ssDAF12 agonist	hgDAF-12 ag	hgDAF12 ag	LXR ag 2
O=C(NCCc1ccccc1)c1ccc(-c2cccnc2)c2ccoc12	1	4.3*	·	1	14*	11*	0
O=C(O)CCC(=O)N1CCN(c2ccc(C(=O)c3ccc(F)cc3)cc2)CC1	-1	-1	-1	-1	3	·	·
O=C(Nc1ccc2[nH]c(=S)sc2c1)c1ccccc1	1	3.7*	1	-1	14*	12*	1
C=Cc1ccc(C(=O)N(Cc2ccc(F)cc2)C(C(=O)N(C)C2CCCC2)c2ccc(OC)c(OC)c2)cc1 (stereo unspecified)	-2	-1	·	-2	-2	·	·
CNC(=S)NNC(=O)c1sccc1C	0	0	-1	-1	-2	·	·
O=C(N/N=C/c1ccc(Cl)cc1Cl)c1cccc(F)c1	4	3	3	0	15*	15*	1
O=C(NNC(=O)C1CC=CCC1C(=O)O)c1cccs1 (stereo unspecified)	3	2	0	0	17*	3	0
N#C[C@H](N)[C@H]1O[C@@H](n2ccc(=O)[nH]c2=O)[C@H](O)[C@@H]1O	1	1	·	-1	0	·	·
COC(=O)[C@H](C)NC(=O)C(Cc1ccc2c(c1)OCO2)NC(C)=O (stereo partly specified)	-2	0	·	0	0	·	·
CCN(CC)S(=O)(=O)c1cccc(C(=O)NCC2(N3CCOCC3)CCCCC2)c1	0	0	0	-1	1	·	·
COc1ccc(O)c(C2=Nc3ccccc3N=C(c3ccccc3)C2)c1	3	1	3	0	14*	0	0
Cc1cc(N2CCN(C(=O)Oc3ccc(C(F)(F)F)cc3)CC2)c2ccccc2n1	-5	-3	·	-2	-5	·	·
CCOC(=O)c1ccc(OS(=O)(=O)c2ccccc2)c(OC)c1	4	3	1	0	16*	11*	1
Cc1ccc(Cc2c(-c3ccc(Br)cc3)nc3ccc(Br)cn23)cc1	2	-2	3	0	17*	9	0
Cc1ccccc1-c1nc2cc(N)ccc2o1	4	3	2	-1	15*	13*	1
C=CCN1C(=O)c2n[nH]c(C(C)C)c2C1c1ccc(C)cc1 (stereo unspecified)	-2	-1	·	-1	-2	·	·
O=C(N/N=C/c1ccoc1)c1ccc(Br)cc1	2	-2	0	-1	2	·	·
O=C(CSc1nnc(-c2ccco2)n1Cc1ccco1)c1ccc([N+](=O)[O-])cc1	-1	0	·	-1	-1	·	·
COc1ccc(NC(=O)c2cccc(OS(=O)(=O)N(C)C)c2)cc1	2	2	0	-1	17*	12*	1
CCOC(=O)[C@]12CCCCC/C=C\1N(Cc1ccc(OC)cc1)C(=O)[C@H]2CC(=O)NCc1ccccc1	-1	1	·	-2	3	·	·
COc1ccc(-c2cc(C(=O)NCc3ccccc3)no2)cc1OC	-2	-1	0	-1	20*	-2	0
Cc1cc(C(=O)COC(=O)c2cc(Cl)ccc2N)c(C)n1Cc1ccco1	4	3.7*	1	0	14*	13*	1
Cc1occc1C(=O)N/N=C/c1cnn(C)c1C	3	3	2	0	16*	9	0
